In all, about 2,100 compounds went through this assay and about 590 (28%) were called active. Not shown: some 42% with an inconclusive outcome. Some of the results follow. Unmarked numbers belong to inactive results. Calls follow the shape of the dose curve; as a rule, active = well fitted inhibition curve with a large enough effect; inconclusive = small, poorly fitted or top-dose-only effect; inactive = flat fitted curve, though single readings scatter.
What follows are compounds tested against DNA dC->dU-editing enzyme APOBEC-3F (Homo sapiens) (UniProt Q8IUX4) (assay: qHTS for inhibitors of Vif-A3F interactions: Cherry picks). Details: HeLa A3F-eYFP + Vif (tagged APOBEC3F with the HIV-1 protein that degrades it), eYFP fluorescence, 24 h.
Excerpt: The recent discovery and characterization of host restriction factors, which provide a potent defense to invading retroviruses, has provided new targets for antiviral drug development. APOBEC3G (A3G) and APOBEC3F (A3F) are potent cytidine deaminases that block HIV-1 replication; HIV-1 expresses the Vif protein, which counteracts A3G and A3F by binding to them and inducing their proteasomal degradation. The Vif-A3G and Vif-A3F interactions provide two potential targets for development of small molecules which can interfere with the ability of Vif to degrade A3G or A3F. […] To identify inhibitors that can interfere with Vif mediated degradation of A3G and A3F, we have developed Hela cell lines that stably express A3G or A3F tagged with eYFP at the C-terminal end (A3G-eYFP or A3F-eYFP, respectively) and Vif. In the absence of an inhibitor, Vif induces degradation of A3G-eYFP and A3F-eYFP, and the cells are not fluorescent. In the presence of an inhibitor, it is expected that Vif will be unable to degrade A3G-eYFP and/or A3F-eYFP, resulting in an increase in yellow fluorescence. In this assay, Vif A3F was screened against the cherry picks ordered from the MLSMR. NIH Chemical Genomics Center [NCGC] NIH Molecular Libraries Probe Centers Network [MLPCN] MLPCN Grant: MH093245 Assay Submitter (PI): Vinay Pathak, National Cancer Institute
A3F-Vif cells were harvested from T225 flask and resuspended in phenol free OPTI-MEM medium with 5% FBS. Then 5 uL of 140,000 cells/mL resuspended cells was dispensed into each well of low base Aurora COC 1,536-well plates (black walled, clear bottom) using a Multidrop Combi dispenser. After overnight culture at 37 deg C with 5% CO2, a total of 23 nL of compounds at 5 selected concentrations from the NPC or positive control (2 mM stock of MG132) in DMSO was transferred to each well of the assay plate using a pintool (Kalypsys, San Diego, CA), and the plates were further incubated at 37 deg C with 5% CO2 for 24 hours. After that, the plates were measured on Acumen Explorer (TTP Lab Tech). The fluorescence was detected by 488 nm/Ex and […].
Also: nearly all actives have a fitted effect of over 70% in size.
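For max response in this document: % of control where 0% means no effect; active compounds raise eYFP fluorescence by blocking Vif-driven A3F loss.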
Potency is read from the fitted curve at half-maximal effect.

Sequence of DNA dC->dU-editing enzyme APOBEC-3F (Homo sapiens) (Q8IUX4 whole entry, looked up): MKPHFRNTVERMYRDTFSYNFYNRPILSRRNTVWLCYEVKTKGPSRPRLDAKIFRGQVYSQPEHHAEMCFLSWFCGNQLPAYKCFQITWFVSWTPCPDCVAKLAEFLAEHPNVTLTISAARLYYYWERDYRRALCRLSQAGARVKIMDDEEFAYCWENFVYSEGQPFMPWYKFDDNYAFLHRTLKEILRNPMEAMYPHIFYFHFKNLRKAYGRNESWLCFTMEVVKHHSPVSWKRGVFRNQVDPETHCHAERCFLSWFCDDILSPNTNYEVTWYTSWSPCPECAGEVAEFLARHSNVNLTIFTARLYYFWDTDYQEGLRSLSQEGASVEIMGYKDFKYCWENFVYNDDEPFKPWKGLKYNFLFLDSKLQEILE

SMILES	max response [%]	Potency
CCOC(=O)c1c(-c2ccc(OC)cc2)csc1/N=C/C1C(=O)CCCC1=O	-2.18	–
ClCC1NCC(c2ccccc2Cl)c2c1[nH]c1ccccc21 (configuration not stated)	-5.81	–
Cc1cc(N2CCN(c3ccc([N+](=O)[O-])c4cccnc34)CC2)c2ccccc2n1	–	10.3 µM (active)
CC(C)C1C(=O)N(Cc2cn(CCC3OCCCO3)nn2)CCS(=O)(=O)N1Cc1ccc(-c2cccc(CO)c2)cc1 (configuration not stated)	-10.5	–
CC(C)(C)C(=O)Nc1sc2c(c1C#N)CCN(Cc1ccccc1)C2	-17.1	–
CC1Sc2ccc(C(=O)NCc3ccccn3)cc2NC1=O (configuration not stated)	-4.69	–
CCOC(=O)c1cnc(-n2nc(C)cc2C)nc1NNc1cc(C)nc(-c2ccccc2)n1	0.647	–
COc1ccc(C(=O)N/N=C/c2cc(Br)ccc2O)cc1OC	-1.32	–
Cc1cccc(C(=O)NC(=S)N2CCc3ccccc3C2)c1	0.715	–
COc1ccc2c(n1)Sc1nc3ccccc3nc1N2	–	4.11 µM (active)
CCN(CC)c1nc(C)c(C(=S)Nc2cc([N+](=O)[O-])ccc2Cl)s1	-3.83	–
CC(=O)Nc1sc(/C(C#N)=C\c2cccc(Cl)c2)nc1-c1ccc(C)cc1	–	6.51 µM (active)
COc1cc(/C=C2\C(=N)N3N=CSC3=NC2=O)cc(Br)c1OC(=O)c1ccco1	5.77	–
Cc1coc(NC(=O)CSc2nc(-c3ccncc3)cc(C(F)(F)F)c2C#N)n1	–	13 µM (active)
CCOC(=O)c1c(CN(CC)CC)n(-c2ccccc2)c2ccc(O)cc12	0.203	–
CCCCN1C(=O)/C(=C2/Sc3ccccc3N2C)S/C1=N\c1ncn[nH]1	–	18.4 µM (active)
Cc1ccc2[nH]c3c(c2c1)CCCC3NC(=O)CCl (configuration not stated)	-15.6	–
CC(=O)N/N=C/c1cc(C(C)(C)C)cc(/C=N/NC(C)=O)c1O	–	23.1 µM (active)
O=C(O)Cc1sc(NC2CCCCC2)nc1-c1ccc(Cl)cc1	-1.51	–
CN1CCc2c(sc(NC(=O)CSc3ccc(F)cc3)c2-c2nc3ccccc3s2)C1	–	7.31 µM (active)
CCS(=O)(=O)c1nn2c(N)c(/C=C3/C=CC(=O)C(OC)=C3)c(=O)nc2s1	11	–
CCOC(=O)Nc1cc2c(c(N)n1)N=C(c1ccccc1)CN2	–	0.0259 µM (active)
NC1=NC(=O)/C(=C/c2cc(Br)c(O)c(Br)c2)S1	-7.06	–

SMILES	max response [%]	Potency
CC1=CN2C(=N)/C(=C/c3ccc([N+](=O)[O-])o3)C(=O)N=C2S1	–	14 µM (active)
Cc1cc(C)c(NC(=O)Cn2c(=O)n(Cc3ccc(C(=O)NCc4ccco4)cc3)c(=O)c3sccc32)c(C)c1	–	14.6 µM (active)
COc1cccc(C(=O)c2sc3nc(-c4ccccc4)cc(C(F)(F)F)c3c2N)c1	–	1.46 µM (active)
Cc1cc(NC(=O)CSc2nc3c(C)cccc3cc2C#N)no1	–	7.31 µM (active)
COc1ccc2nc3sc(C(=O)Nc4cc(Cl)c(OC)cc4OC)cc3cc2c1	-28.2	–
CC(C)(C)C(=O)c1sc2nc(-c3cccs3)cc(C(F)(F)F)c2c1N	–	1.03 µM (active)
CC1(C(=O)NCc2cccs2)Cc2c(-c3ccc(C(N)=O)cc3)ccnc2O1 (configuration not stated)	-27	–
Cc1cc(C)c2nc(SCC(=O)N3CC(=O)Nc4ccccc43)c(C#N)cc2c1	–	3.96 µM (active)
COc1ccc(N=Cc2c(O)c3ccccc3n2C(C)=O)cc1	–	20.6 µM (active)
C=C1C(=O)O[C@H]2C1CC[C@@](C)(O)C13C=CC(C)(C21)C1(C3)C(=O)O[C@@H]2C3C(C)=CCC3[C@](C)(O)C[C@H](OC(C)=O)C21 (some centres not stated)	-25.3	–
Cc1ccc(NC(=O)C(=Cc2ccc(C(=O)O)cc2)C(=O)Nc2ccc(C)cc2C)c(C)c1	–	5.59 µM (active)
COc1cc(/C=C2/SC(=S)N(Cc3ccccc3)C2=O)cc(Cl)c1O	–	4.44 µM (active)
Cc1sc2ncnc(SCC(=O)NC(C)(C)C)c2c1C	0.663	–
COc1ccc(NC(=O)CSc2ccc3c4c(cccc24)C(=O)c2ccccc2-3)cc1	–	8.2 µM (active)
Cc1cccc2cc3c(N)c(C(=O)N4CCCc5ccccc54)sc3nc12	–	9.2 µM (active)
CCOC(=O)/C=c1/s/c(=C/c2ccc3cc(OC)ccc3c2)c(=O)n1CC(=O)NCC1CCCO1 (configuration not stated)	–	18.4 µM (active)
Nc1ccccc1/C=C/c1ccnc2ccccc12	–	23.1 µM (active)
Fc1cccc(F)c1/C=N/NC(=S)Nc1cccnc1	-0.429	–
CN(C)c1ccc(/C=C/c2ccnc3ccc(-c4ccccc4)cc23)cc1	–	2.31 µM (active)
Cn1nnnc1SCc1nc2scc(-c3ccc(Cl)cc3)c2c(=O)[nH]1	-13.9	–
c1ccc2c(c1)nc(NCC1CCCO1)c1nnnn12 (configuration not stated)	-11.8	–
CCOc1ccccc1OCC(=O)N/N=C(\C)Cc1ccc(OC)cc1	-18.5	–
c1cncc(-c2nc(NCc3cccs3)c3ccccc3n2)c1	-5.9	–

SMILES	max response [%]	Potency
CN(C)c1ccc(/C=C(/C#N)C(=O)NCc2ccccc2)o1	–	14.6 µM (active)
Cc1ccc(-n2c(=O)c3ccc(C(=O)NCc4ccccc4Cl)cc3n(CC(=O)Nc3cccc(Cl)c3)c2=O)cc1	-26	–
C=CCN1C(=O)c2cccc3c(N4CCCCC4)ccc(c23)C1=O	–	16.4 µM (active)
CC(NC(=O)/C(C#N)=C/c1ccc([N+](=O)[O-])o1)c1ccccc1 (configuration not stated)	–	7.31 µM (active)
COCCNC(=S)NN=C1CCCCCC1	2.16	–
Cc1ccc(/C=N/NC(=O)CCCOc2ccc(Cl)cc2Cl)cc1	-27.3	–
Cc1[nH]c2ccccc2c1/C=C/c1cc[n+](C)cc1	–	1.58 µM (active)
CN1C/C(=C\c2ccc(N3CCOCC3)cc2)C(=O)/C(=C/c2ccc(N3CCOCC3)cc2)C1	–	18.4 µM (active)
CCCCCCc1cc2cc(-c3nnc(-c4ccccc4O)o3)c(=O)oc2cc1O	6.08	–
COc1cc2c(cc1OC)C1=CC(=O)C(=O)N1C(C)(C)C2	–	14 µM (active)
COCCNC(=S)N/N=C(\C)c1ccc(OC(F)F)cc1	0.658	–
CC(=O)Nc1ccc2c(c1)Cc1ccc(Cl)cc1-2	-9.88	–
Cc1ccc(N2C(=O)CS/C2=C(\C(Cl)=C(Cl)Cl)[N+](=O)[O-])cc1	2.65	–
COc1ccc2cc(-c3nc(Cl)c4c5c(sc4n3)CC(C)CC5)c(=O)oc2c1 (configuration not stated)	–	5.8 µM (active)
COc1ccc(N/C=C/c2nc(SC)nnc2C)cc1	-11.1	–
C=C(C(=O)c1ccccc1)C(C)C(=C)C(=O)c1ccccc1	–	12.5 µM (active)
C(=Cc1c[nH]c2ccccc12)c1ccc2ccccc2n1	–	23.1 µM (active)
COc1ccc(N/C=C/C(=O)c2sc(-c3ccccc3)nc2C)cc1	-17.8	–
Cc1cc(NC(=O)/C(C#N)=C/c2ccc(-c3ccc(SC(F)F)cc3)o2)n(-c2ccccc2)n1	–	3.66 µM (active)
COc1ccc(NC(=O)c2sc3nc4c(cc3c2N)CN(Cc2ccccc2)CC4)c(OC)c1	–	20.6 µM (active)
CCC(=C/c1sc2ccc3ccccc3c2[n+]1C)/C=C1\Sc2ccc3ccccc3c2N1C	-0.328	–
CS(=O)(=O)Nc1ccc(C2=NN(S(C)(=O)=O)C(c3ccc4nccnc4c3)C2)cc1 (configuration not stated)	-7.65	–
COC(=O)c1[nH]c2c(c1C(=O)OC)CCc1ccccc1-2	-7.85	–

SMILES	max response [%]	Potency
NN=C1c2ccccc2C(=O)C1C(=O)C(c1ccccc1)c1ccccc1 (configuration not stated)	–	7.9 µM (active)
CN(C)c1ccc(/C=C/c2nc3ccccc3c(=O)n2CCO)cc1	–	20.6 µM (active)
C/C(=N\NC(=O)c1cc(-c2ccncc2)nc2ccccc12)c1ccc(N2CCOCC2)cc1	-14.9	–
CSc1cccc(NC(=O)c2cc3c(COC(C)=O)cnc(C)c3oc2=O)c1	-5.04	–
O=c1[nH]cnc2n[nH]nc12	–	2.31 µM (active)
CCCCOc1ccc(-c2nnn(CC(=O)NCc3ccco3)n2)cc1	-20.9	–
COc1ccc2oc(=N)c(C(=O)Nc3ccc(F)cc3)cc2c1	-21	–
CS(=O)(=O)Nc1cccc(C2=NN(S(C)(=O)=O)C(c3ccc4c(c3)OCO4)C2)c1 (configuration not stated)	-28.5	–
CCN(CC)c1ccc(/C=N/NC(=S)NC)c(O)c1	-6.91	–
CC(C)CC[n+]1ccccc1/C=C/c1ccc(N(C)C)cc1	–	20.6 µM (active)
CCc1cccc2cc3c(N)c(C(=O)Nc4ccc(S(=O)(=O)N5CCCC5)cc4)sc3nc12	–	2.8 µM (active)
C=CCN1C(=O)/C(=C2/Sc3ccc(OC)cc3N2C)SC1=Nc1cccc(O)c1	–	20.6 µM (active)
N=C1S/C(=C\c2ccc(-c3cccc(Cl)c3)o2)C(=O)N1c1nccs1	–	18.4 µM (active)
COc1ccc(OC)c(Nc2nc(-c3ccncc3)nc3ccccc23)c1	-10.6	–
CN(C)c1ccc(/C=C/c2ccnc3c(Cl)cccc23)cc1	–	4.11 µM (active)
CCCN1C(=O)S/C(=C/c2ccc(N3CCOCC3)o2)C1=O	–	2.8 µM (active)
Nc1c(C(=O)Nc2ccc(S(=O)(=O)N3CCCC3)cc2)sc2nc3ccc(OC(F)(F)F)cc3cc12	–	20.6 µM (active)
CCN(CC)c1ccc(/C=C/C(=O)c2ccc(Br)cc2)cc1	-4.77	–
COc1ccc(NC(=O)/C(C#N)=C/C=C/c2ccco2)cc1	-30	–
O=C1/C(=C\c2ccc(O)cc2)SC(=S)N1Cc1ccccc1	-2.14	–
CC(NC(=O)c1ccc(Nc2nc3ccccc3n3nnnc23)cc1)c1ccccc1 (configuration not stated)	–	16.4 µM (active)
COc1cc(/C=C(\C#N)c2nc3ccccc3[nH]2)ccc1O	6	–
CC(C)(C)c1ccc(Oc2ccc(NC(=O)c3ccccc3C(=O)O)cn2)cc1	1.93	–
